CYP2C19 activ = increases human CYP2C19 enzyme activity; recombinant CYP2C19, luciferin-H EGE luminescence; active compounds read high; 0 = fully inhibited enzyme, 1 = untreated enzyme; activation factor at 5 µM; 96,000 tested, under 10 active; AID 1025; P33261;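 active = activation factor of at least 2 at 5 µM in the primary screen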
CYP2C19 inh = human CYP2C19 inhibition. P33261. CYP2C19 Supersomes, luciferin-H EGE luminescence, 30 min. inhibition, % at 5 µM. hit rate 21% among 96,000;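 active = CYP2C19 inhibition above a set limit at 5 µM in the primary screen, cut at about 50% in these data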
CYP2C9 act = CYP2C9 (human) activation. P11712. recombinant CYP2C9, luciferin-H conversion, luminescence; active compounds read high; factor 1 = untreated enzyme, 0 = blocked. activation factor at 5 µM. hit rate 1.4% among 96,000. AID 1024;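 active = activation factor of 2 or more for CYP2C9 at a 5 µM dose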
EphB4 ephrin blk = EphB4-ephrin-B2 interaction antagonism | EphB4 LBD / TNYL-RAW-Alexa532 peptide, fluorescence polarization | AID 720 | P54760 | inhibition, % at 7 µM | hit rate 0.15% among 97,000;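 active = inhibition above the screen-wide mean inhibition plus 3 SD, cut at about 15% in these data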
CYP2C9 inh = blocks human cytochrome P450 2C9; hit rate 20% among 96,000; P11712; CYP2C9 Supersomes, luciferin-H conversion, luminescence; inhibition, % at 5 µM; AID 777;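 active = blocking of liver enzyme CYP2C9 beyond about 50% at 5 µM, limit read from the data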
A number is an active result. Shown are actives, neighbours in structure and some others; about 27% of the full set was active somewhere.

For O=S(=O)(c1ccccc1)c1cnn(-c2ccccc2)c1-c1ccc(Cl)cc1 the results were CYP2C19 activ inactive, CYP2C19 inh 55, CYP2C9 act inactive, EphB4 ephrin blk inactive and CYP2C9 inh inactive.
For CCc1nc(C)cn1S(=O)(=O)c1cc(Br)c(C)cc1OC the results were CYP2C19 activ inactive, CYP2C19 inh 61.1, CYP2C9 act inactive, EphB4 ephrin blk inactive and CYP2C9 inh 57.9.
For Cc1ccc(-c2ccc(=O)n(CC(=O)NCc3ccco3)n2)cc1 the results were CYP2C19 activ inactive, CYP2C19 inh inactive, CYP2C9 act inactive, EphB4 ephrin blk inactive and CYP2C9 inh inactive.
CC1(C(=O)NC(=S)N(CCC#N)c2ccccc2)CC1(Cl)Cl (stereo not drawn) was read as CYP2C19 activ inactive, CYP2C19 inh inactive, CYP2C9 act inactive, EphB4 ephrin blk inactive and CYP2C9 inh inactive.
For Cc1cc(C(=O)CSc2nnc(-c3ccc(F)cc3)o2)c(C)n1CC1CCCO1 (stereo not drawn) the results were CYP2C19 activ inactive, CYP2C19 inh inactive, CYP2C9 act inactive, EphB4 ephrin blk inactive and CYP2C9 inh inactive.
Screening COC(=O)C(CCCCN1C(=O)C2C3C=CC(C3)C2C1=O)N1C(=O)C2C3C=CC(C3)C2C1=O (stereo not drawn) returned CYP2C19 activ inactive, CYP2C19 inh inactive, CYP2C9 act inactive, EphB4 ephrin blk inactive and CYP2C9 inh 59.
Screening CCn1c(C(=O)N2CCC(C(=O)N3CCN(c4ccccn4)CC3)CC2)cc2sccc21 returned CYP2C19 activ inactive, CYP2C19 inh 65, CYP2C9 act inactive, EphB4 ephrin blk inactive and CYP2C9 inh inactive.
`Cc1[nH]c2ccccc2c1C(=O)CN1CCN(C/C=C/c2ccccc2)CC1` gave CYP2C19 activ inactive, CYP2C19 inh inactive, CYP2C9 act inactive, EphB4 ephrin blk inactive and CYP2C9 inh inactive.
Cc1cc(C)cc(N(CC(=O)N2CCC(C)CC2)S(C)(=O)=O)c1 was read as CYP2C19 activ inactive, CYP2C19 inh inactive, CYP2C9 act 2.2, EphB4 ephrin blk inactive and CYP2C9 inh inactive.
For Cc1c(C(=O)c2ccc(Cl)cc2Cl)cnc2cc3c(cc12)OCO3 the results were EphB4 ephrin blk inactive.
`Cc1ccccc1Cn1c2ccccc2c2cnn(CC(=O)N3CCN(c4ccccc4)CC3)c(=O)c21` gave CYP2C19 activ inactive, CYP2C19 inh 62, CYP2C9 act inactive, EphB4 ephrin blk inactive and CYP2C9 inh inactive.
Screening O=C(O)CCCC(=O)Nc1ccccc1C(=O)O returned CYP2C19 activ inactive, CYP2C19 inh inactive, CYP2C9 act inactive, EphB4 ephrin blk inactive and CYP2C9 inh inactive.
Screening CCCCc1nc2ccccc2n1Cc1nnc2n1-c1ccccc1SC2 returned CYP2C19 activ inactive, CYP2C19 inh 91, CYP2C9 act inactive, EphB4 ephrin blk inactive and CYP2C9 inh 92.
N#Cc1c[nH]n2c(=O)cc(Cc3ccccc3)nc12 was read as CYP2C19 activ inactive, CYP2C19 inh inactive, CYP2C9 act inactive, EphB4 ephrin blk inactive and CYP2C9 inh inactive.
CCOC(=O)C1CCCN(C/C(O)=C(\C#N)c2nc(-c3ccc(Cl)cc3)cs2)C1 (stereo not drawn) was read as CYP2C19 activ inactive, CYP2C19 inh inactive, CYP2C9 act inactive, EphB4 ephrin blk inactive and CYP2C9 inh 58.
CS(=O)(=O)N(CC(=O)O)c1cccc(Cl)c1 was read as CYP2C19 activ inactive, CYP2C19 inh inactive, CYP2C9 act inactive, EphB4 ephrin blk inactive and CYP2C9 inh inactive.
`Cc1ccc(NC(=O)CCNS(=O)(=O)c2cccc3nonc23)cc1` gave CYP2C19 activ inactive, CYP2C19 inh inactive, CYP2C9 act inactive and CYP2C9 inh inactive.
Screening N#Cc1c(-c2ccco2)cc(C2CC2)nc1N returned CYP2C19 activ inactive, CYP2C19 inh 63, CYP2C9 act inactive, EphB4 ephrin blk inactive and CYP2C9 inh inactive.
Screening COc1cc(C2c3c(oc4ccc(C)cc4c3=O)C(=O)N2c2cc(C)ccn2)cc(OC)c1OC (stereo not drawn) returned CYP2C19 activ inactive, CYP2C19 inh inactive, CYP2C9 act inactive and CYP2C9 inh 59.2.
`Fc1ccccc1CSc1nncn1NCc1cccs1` gave EphB4 ephrin blk inactive.
Screening CCOC(=O)CCSc1nc(-c2ccc3c(c2)OCO3)cc(C(F)(F)F)c1C#N returned CYP2C19 activ inactive, CYP2C19 inh inactive, CYP2C9 act inactive, EphB4 ephrin blk inactive and CYP2C9 inh inactive.
COC(=O)Oc1ccc(/C=N/NC(=O)CN(c2ccccc2Cl)S(C)(=O)=O)cc1OC was read as CYP2C19 activ inactive, CYP2C19 inh inactive, CYP2C9 act inactive, EphB4 ephrin blk inactive and CYP2C9 inh 63.
For COc1ccc(CCNC(=O)c2c(O)c3cccc4c3n(c2=O)CC4)cc1 the results were CYP2C19 activ inactive, CYP2C19 inh inactive, CYP2C9 act inactive, EphB4 ephrin blk inactive and CYP2C9 inh inactive.
Screening COC(=O)c1cccc(S(=O)(=O)N2CCC(C)CC2)c1 returned CYP2C19 activ inactive, CYP2C19 inh 55, CYP2C9 act inactive, EphB4 ephrin blk inactive and CYP2C9 inh inactive.

Screening data (PubChem BioAssay)
